Experimental findings from PubChem BioAssay (NCATS) are described below.

Common to all, as to test: qHTS profiling for inhibitors of Plasmodium falciparum proliferation (AID 504749); also: nearly all actives have a fitted effect of over 60% in size
Common to all, as to conditions: P. falciparum in erythrocytes, SYBR Green DNA, 72 h; series mostly up to 28.7 µM

In one experiment the test system is CP265. The method in brief:
(§1)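 P. falciparum-infected erythrocytes (0.3% parasitemia, 2.5% hematocrit) incubated with compound 72 h at 37 C, 5% CO2. Parasite DNA detected by SYBR Green after lysis, overnight at room temperature; normalised to 0.29 uM artemisinin and DMSO.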

A further experiment deals with CP268. The method in brief:
as §1

For a further experiment, the system named is CP269. The method in brief: as §1
A further experiment concerns CP286. The method in brief:
as §1

The next experiment has as its system CP291. The method in brief: as §1
The subject of the next experiment is CP297. The method in brief: as §1
Another experiment relates to CP305. The method in brief:
as §1

A further experiment concerns CP325. The method in brief:
as §1

Another experiment concerns CP335. The method in brief: as §1
The next experiment relates to DFO2036. The method in brief:
as §1

The subject of a further experiment is DIV14. The method in brief:
as §1

The next experiment relates to DIV17. The method in brief:
as §1

The subject of another experiment is Dd2. The method in brief: as §1
For a further experiment, the system named is ECU. The method in brief: as §1
The subject of the next experiment is FAB9. The method in brief:
as §1

The subject of the next experiment is CP262. The method in brief:
as §1

The subject of a further experiment is CP266. The method in brief:
as §1

The next experiment has as its system CP315. The method in brief:
as §1

The next experiment has as its system CP329. The method in brief: as §1
The test system of a further experiment is DIV30. The method in brief: as §1

Molecules are shown by their SMILES. Results filed as inconclusive are left out. Active and inactive are the calls of the source. Calls follow the shape of the dose curve; as a rule, active = well fitted inhibition curve with a large enough effect; inconclusive = small, poorly fitted or top-dose-only effect; inactive = flat fitted curve, though single readings scatter.
Potency is read from the fitted curve at half-maximal effect.

As for `CC(=O)[O][Hg][c]1ccccc1`, the Potency in the experiment on CP265 was 8.91 µM (active); in the experiment on CP268 it was 4.78 µM (active); in the experiment on CP269 it was 4.78 µM (active); in the experiment on CP286, 3.55 µM (active); with CP291 it was 4.26 µM (active); with CP297, 13.5 µM (active). Further, the Potency is 4.26 µM (active) in the experiment on CP305; 6.01 µM (active) in the experiment with CP325; 5.36 µM (active) in the experiment on CP335; 3.98 µM (active) with DFO2036; 4.78 µM (active) with DIV14; 4.26 µM (active) with DIV17. Besides, the Potency was 0.126 µM (active) with Dd2, 10 µM (active) in the experiment with ECU and 3.98 µM (active) in the experiment with FAB9.

With `C[C@]12CCC(=O)C(O)=C1CC[C@@H]1[C@H]3CCC(=O)[C@@]3(C)CC[C@@H]12`, the Potency result in the experiment with CP262, with CP268, in the experiment on CP269, in the experiment on CP286, in the experiment on CP291 and with CP297 was “inactive” in each case. Moreover, the Potency entry in the experiment with CP305, with CP315, in the experiment with CP325, in the experiment on CP329, with CP335 and in the experiment with DIV30 was “inactive” in each case. The Potency entry with Dd2, in the experiment on ECU and with FAB9 was “inactive” throughout. Moreover, the call in the experiment with CP266 was inactive.

`c1ccc(C2(c3ccccc3)CC2C2=NCCN2)cc1` (stereo unspecified): the Potency entry in the experiment with CP262, in the experiment with CP265, with CP268, with CP269, in the experiment on CP291 and with CP297 was “inactive” each time. Moreover, the Potency entry in the experiment with CP305, in the experiment with CP315, in the experiment on CP325, in the experiment with CP329, in the experiment on CP335 and in the experiment on DFO2036 was “inactive” each time. Further, the Potency entry in the experiment on DIV30, with Dd2, in the experiment on ECU and with FAB9 was “inactive” each time.

Regarding `CC(C)NC(C)Cc1ccc(I)cc1` (stereo unspecified), the Potency entry in the experiment on CP262, in the experiment with CP265, in the experiment on CP269, in the experiment on CP286, with CP291 and with CP305 was “inactive” throughout. The Potency result with CP315, with CP325, with CP329, with DFO2036, in the experiment with ECU and with FAB9 was “inactive” in each case. The outcome in the experiment on CP266 was inactive.

With `CN1C2CCC1CC(OC(=O)c1cc(Cl)cc(Cl)c1)C2` (stereo unspecified), the Potency entry in the experiment with CP262, in the experiment on CP265, with CP268, in the experiment on CP269, with CP286 and in the experiment on CP291 was “inactive” each time. Moreover, the Potency entry in the experiment on CP305, in the experiment on CP315, in the experiment with CP325, in the experiment on CP329, with CP335 and with DFO2036 was “inactive” throughout. The Potency entry in the experiment with DIV30, in the experiment with Dd2 and in the experiment on FAB9 was “inactive” in each case. Moreover, the outcome with CP266 was inactive.

Regarding `O=[N+]([O-])c1ccc([As](=O)(O)O)cc1`, the Potency with CP262 was 8.49 µM (active); in the experiment with CP265 it was 10 µM (active); in the experiment on CP268, 13.5 µM (active); in the experiment with CP269 it was 6.01 µM (active); with CP286, 7.94 µM (active); with CP291, 8.49 µM (active). The Potency is 10.7 µM (active) in the experiment with CP297; 7.57 µM (active) with CP305; 12 µM (active) with CP315; 9.53 µM (active) in the experiment with CP325; 12 µM (active) with CP329; 4.78 µM (active) with CP335. Moreover, the Potency with DFO2036 is 5.01 µM (active); with DIV14 it was 10.7 µM (active); in the experiment on DIV17, 12 µM (active); in the experiment on DIV30, 8.49 µM (active); with Dd2, 3.98 µM (active); with ECU, 3.55 µM (active).

As to `NC(=O)CN1CC(O)CC1=O` (stereo unspecified), the Potency entry with CP262, in the experiment with CP265, in the experiment on CP268, in the experiment with CP269, in the experiment on CP286 and with CP291 was “inactive” each time. The Potency result in the experiment on CP297, with CP305, with CP315, in the experiment on CP325, with CP329 and in the experiment with CP335 was “inactive” in each case. The Potency entry in the experiment on DFO2036, with DIV14, in the experiment on DIV17, in the experiment with DIV30, in the experiment with Dd2 and in the experiment on ECU was “inactive” throughout. In addition, in the experiment on FAB9, the Potency entry is “inactive”. Also, the result in the experiment on CP266 was inactive.

In the case of `C1CCC(NC2CCCCC2)CC1`, the Potency entry in the experiment on CP262, with CP265, with CP268, with CP269, in the experiment on CP286 and in the experiment with CP291 was “inactive” each time. Also, the Potency result in the experiment with CP297, in the experiment with CP305, in the experiment with CP315, in the experiment with CP325, with CP329 and in the experiment with CP335 was “inactive” throughout. Besides, the Potency result in the experiment on DFO2036, in the experiment with DIV14, in the experiment with DIV17, in the experiment on DIV30, in the experiment with Dd2 and in the experiment with ECU was “inactive” throughout. Further, the Potency result with FAB9 was “inactive”. In the experiment with CP266, the call was inactive.

`CC(=O)OCC1=C(C(=O)O)N2C(=O)[C@@H](N)[C@@H]2SC1`: the Potency entry with CP262, in the experiment with CP268, in the experiment on CP269, with CP286, in the experiment on CP291 and in the experiment on CP297 was “inactive” each time. The Potency entry in the experiment with CP305, with CP315, in the experiment with CP325, with CP329, in the experiment on CP335 and with DIV14 was “inactive” throughout. Also, the Potency result in the experiment on DIV17, in the experiment with DIV30, in the experiment on Dd2, in the experiment with ECU and in the experiment with FAB9 was “inactive” each time. Also, the molecule was called inactive in the experiment on CP266.

For the molecule `CCCCCCCCCCCCCCCC[N+](C)(C)C`, the Potency in the experiment with CP265 is 11.2 µM (active); with CP268, 13.5 µM (active); with CP286 it was 5.01 µM (active); in the experiment with CP291, 13.5 µM (active); in the experiment with CP297, 13.5 µM (active); in the experiment with CP325, 12 µM (active). Also, the Potency with CP329 was 10.7 µM (active); in the experiment with CP335, 8.49 µM (active); in the experiment on DIV14 it was 6.75 µM (active); with DIV17, 8.49 µM (active); in the experiment with ECU it was 8.91 µM (active).

Turning to `COC(=O)c1cncn1C(C)c1ccccc1` (stereo unspecified), the Potency entry in the experiment with CP262, with CP268, in the experiment on CP269, with CP291, in the experiment on CP297 and in the experiment with CP305 was “inactive” in each case. The Potency result in the experiment on CP315, in the experiment on CP325, in the experiment on CP329, in the experiment with CP335, with DIV14 and in the experiment on DIV17 was “inactive” in each case. Besides, the Potency result in the experiment on DIV30 is “inactive”. In the experiment on CP266, the outcome was inactive.

Regarding `O=C(O)COc1ccccc1`, the Potency result in the experiment with CP262, with CP265, in the experiment with CP268, in the experiment on CP269, in the experiment on CP286 and in the experiment with CP291 was “inactive” throughout. Besides, the Potency result with CP297, in the experiment with CP305, in the experiment on CP315, in the experiment on CP325, in the experiment on CP329 and in the experiment on CP335 was “inactive” throughout. Besides, the Potency entry with DFO2036, in the experiment with DIV14, with DIV17, in the experiment on DIV30, in the experiment with Dd2 and in the experiment on ECU was “inactive” each time. Moreover, the Potency entry with FAB9 was “inactive”. The molecule was called inactive with CP266.

For `CN(C)[C@@H]1C(=O)C(C(N)=O)=C(O)[C@@]2(O)C(=O)C3=C(O)c4c(O)cccc4[C@@](C)(O)[C@H]3[C@H](O)[C@@H]12`, the Potency result in the experiment on CP265, with CP268, in the experiment with CP269, in the experiment with CP291, in the experiment with CP305 and in the experiment on CP315 was “inactive” throughout. Further, the Potency entry with CP325, in the experiment with CP329, with DIV14, in the experiment with DIV17, in the experiment with ECU and with FAB9 was “inactive” throughout. Besides, the molecule was classed as inactive in the experiment with CP266. For the same molecule, the Potency in the experiment on Dd2 was 3.55 µM (active).
